Key:
Assay in all cases: DAPPL (digital affinity profiling via proximity ligation, sequencing); 10 mM Tris-HCl pH 7.5, 50 mM NaCl, 1 mM DTT, 4% glycerol, room temperature, 30 min; GST-TFs on glutathione beads, 16-mer random dsDNA library, 0.1% formaldehyde crosslink after washing; high values mean tight binding
Conditions in all cases: protein: recombinant; tags: N-terminal GST; dsDNA, one strand shown
[1] = biological target: T1, FLI1 (Homo sapiens, UniProt Q01543 1-452)
T1 sequence: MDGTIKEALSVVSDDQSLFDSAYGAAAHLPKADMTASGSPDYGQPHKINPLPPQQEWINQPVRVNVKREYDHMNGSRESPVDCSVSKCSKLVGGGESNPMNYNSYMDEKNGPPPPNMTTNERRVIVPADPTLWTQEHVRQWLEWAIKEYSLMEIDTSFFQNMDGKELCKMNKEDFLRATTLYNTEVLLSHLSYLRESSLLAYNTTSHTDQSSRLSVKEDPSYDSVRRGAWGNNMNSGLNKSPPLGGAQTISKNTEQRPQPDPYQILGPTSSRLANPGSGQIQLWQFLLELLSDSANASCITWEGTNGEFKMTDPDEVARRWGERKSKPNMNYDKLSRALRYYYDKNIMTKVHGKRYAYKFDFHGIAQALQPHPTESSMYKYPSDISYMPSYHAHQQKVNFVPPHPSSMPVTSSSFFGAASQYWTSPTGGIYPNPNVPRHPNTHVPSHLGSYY
Method in brief: (§1)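 A tag-only sample was pooled with DNA-barcoded human transcription factors that had been expressed in yeast as GST fusions and captured on glutathione beads. The pools were incubated for 30 min at room temperature with 200 nmole of a random double-stranded 16-mer DNA library in Tris/NaCl/DTT/glycerol buffer, then washed, crosslinked with 0.1% formaldehyde, proximity-ligated (BsaI/T4 ligase, 1 h, 37 °C), PCR-amplified and sequenced on an Illumina NextSeq500. Binding signal is each hexamer's read frequency for a factor divided by its frequency for the tag-only sample.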

[2] = biological target: T2, ELK1 (Homo sapiens, UniProt P19419 1-428)
T2 sequence: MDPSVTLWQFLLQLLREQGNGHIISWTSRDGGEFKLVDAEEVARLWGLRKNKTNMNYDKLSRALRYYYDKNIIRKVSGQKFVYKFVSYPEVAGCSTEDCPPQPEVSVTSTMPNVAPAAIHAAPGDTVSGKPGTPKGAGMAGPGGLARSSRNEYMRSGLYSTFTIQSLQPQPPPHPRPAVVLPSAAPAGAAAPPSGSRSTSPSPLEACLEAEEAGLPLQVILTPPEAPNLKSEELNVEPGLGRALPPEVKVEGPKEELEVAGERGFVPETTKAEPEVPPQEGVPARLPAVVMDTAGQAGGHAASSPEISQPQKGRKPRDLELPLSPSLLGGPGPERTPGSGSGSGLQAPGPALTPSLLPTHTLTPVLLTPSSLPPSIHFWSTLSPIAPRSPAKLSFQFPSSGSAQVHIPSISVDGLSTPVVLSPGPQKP
Method in brief: as §1

[3] = biological target: T3, GABPA (Homo sapiens, UniProt Q06546 1-454)
T3 sequence: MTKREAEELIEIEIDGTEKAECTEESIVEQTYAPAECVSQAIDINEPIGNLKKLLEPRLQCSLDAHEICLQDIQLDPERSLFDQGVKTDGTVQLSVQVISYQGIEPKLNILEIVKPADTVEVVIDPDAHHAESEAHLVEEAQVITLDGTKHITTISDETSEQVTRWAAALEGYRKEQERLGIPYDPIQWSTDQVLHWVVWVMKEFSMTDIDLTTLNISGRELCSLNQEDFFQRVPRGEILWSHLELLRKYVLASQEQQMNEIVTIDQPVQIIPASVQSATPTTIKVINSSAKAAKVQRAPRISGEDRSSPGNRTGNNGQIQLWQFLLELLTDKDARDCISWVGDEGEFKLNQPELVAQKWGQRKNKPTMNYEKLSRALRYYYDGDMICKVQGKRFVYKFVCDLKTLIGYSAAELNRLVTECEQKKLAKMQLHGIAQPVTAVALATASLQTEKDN
Method in brief: as §1

[4] = biological target: T4, ERG (Homo sapiens, UniProt P11308 1-479)
T4 sequence: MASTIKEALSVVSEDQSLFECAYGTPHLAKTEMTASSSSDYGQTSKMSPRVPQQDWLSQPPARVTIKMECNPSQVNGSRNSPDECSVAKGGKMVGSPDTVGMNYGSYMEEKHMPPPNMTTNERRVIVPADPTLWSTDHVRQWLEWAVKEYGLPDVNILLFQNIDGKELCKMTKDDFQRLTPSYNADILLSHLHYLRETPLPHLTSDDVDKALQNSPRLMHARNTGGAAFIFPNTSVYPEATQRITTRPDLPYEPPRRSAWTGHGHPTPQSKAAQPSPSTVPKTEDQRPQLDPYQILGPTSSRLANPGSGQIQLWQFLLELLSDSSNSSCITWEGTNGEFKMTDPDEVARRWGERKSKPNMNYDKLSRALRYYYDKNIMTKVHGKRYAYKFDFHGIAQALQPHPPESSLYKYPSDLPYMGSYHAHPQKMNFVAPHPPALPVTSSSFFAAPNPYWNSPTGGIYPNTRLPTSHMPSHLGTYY
Method in brief: as §1

[5] = biological target: ELF1 (Homo sapiens, UniProt P32519 1-619)
Method in brief: as §1

[6] = biological target: T5, EHF (Homo sapiens, UniProt Q9NZC4 1-300)
T5 sequence: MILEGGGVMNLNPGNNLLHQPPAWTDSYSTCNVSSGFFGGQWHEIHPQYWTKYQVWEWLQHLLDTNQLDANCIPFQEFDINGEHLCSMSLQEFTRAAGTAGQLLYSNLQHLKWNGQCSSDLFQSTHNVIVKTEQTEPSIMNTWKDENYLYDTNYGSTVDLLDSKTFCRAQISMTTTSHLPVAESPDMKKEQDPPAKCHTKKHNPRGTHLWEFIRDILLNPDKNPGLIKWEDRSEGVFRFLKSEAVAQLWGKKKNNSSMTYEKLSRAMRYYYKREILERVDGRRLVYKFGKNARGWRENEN
Method in brief: as §1

[7] = biological target: SPI1 (Homo sapiens, UniProt P17947 1-270)
Method in brief: as §1

[8] = biological target: SPIB (Homo sapiens, UniProt Q01892 1-262)
Method in brief: as §1

[9] = biological target: T6, ELK3 (Homo sapiens, UniProt P41970 1-407)
T6 sequence: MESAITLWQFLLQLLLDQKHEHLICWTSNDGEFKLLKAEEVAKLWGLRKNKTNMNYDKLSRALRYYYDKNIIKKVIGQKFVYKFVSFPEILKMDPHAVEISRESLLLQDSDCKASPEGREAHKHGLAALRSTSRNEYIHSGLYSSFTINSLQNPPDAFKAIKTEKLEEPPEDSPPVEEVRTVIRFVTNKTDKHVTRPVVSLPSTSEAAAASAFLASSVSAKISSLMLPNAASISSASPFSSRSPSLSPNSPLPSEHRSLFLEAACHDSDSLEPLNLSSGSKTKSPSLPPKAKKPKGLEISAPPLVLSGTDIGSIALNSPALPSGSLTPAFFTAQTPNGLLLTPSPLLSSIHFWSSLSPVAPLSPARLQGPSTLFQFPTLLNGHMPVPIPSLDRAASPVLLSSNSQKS
Method in brief: as §1

SPIB, sequence (Q01892 whole entry): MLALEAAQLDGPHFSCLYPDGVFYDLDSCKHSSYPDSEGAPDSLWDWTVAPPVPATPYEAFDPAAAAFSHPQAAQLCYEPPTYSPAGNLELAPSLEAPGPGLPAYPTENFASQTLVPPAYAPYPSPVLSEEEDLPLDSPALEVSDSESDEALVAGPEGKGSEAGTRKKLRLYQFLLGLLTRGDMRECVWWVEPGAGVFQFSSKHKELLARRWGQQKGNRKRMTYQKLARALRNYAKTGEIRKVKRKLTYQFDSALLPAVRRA
ELF1, sequence (P32519 whole entry): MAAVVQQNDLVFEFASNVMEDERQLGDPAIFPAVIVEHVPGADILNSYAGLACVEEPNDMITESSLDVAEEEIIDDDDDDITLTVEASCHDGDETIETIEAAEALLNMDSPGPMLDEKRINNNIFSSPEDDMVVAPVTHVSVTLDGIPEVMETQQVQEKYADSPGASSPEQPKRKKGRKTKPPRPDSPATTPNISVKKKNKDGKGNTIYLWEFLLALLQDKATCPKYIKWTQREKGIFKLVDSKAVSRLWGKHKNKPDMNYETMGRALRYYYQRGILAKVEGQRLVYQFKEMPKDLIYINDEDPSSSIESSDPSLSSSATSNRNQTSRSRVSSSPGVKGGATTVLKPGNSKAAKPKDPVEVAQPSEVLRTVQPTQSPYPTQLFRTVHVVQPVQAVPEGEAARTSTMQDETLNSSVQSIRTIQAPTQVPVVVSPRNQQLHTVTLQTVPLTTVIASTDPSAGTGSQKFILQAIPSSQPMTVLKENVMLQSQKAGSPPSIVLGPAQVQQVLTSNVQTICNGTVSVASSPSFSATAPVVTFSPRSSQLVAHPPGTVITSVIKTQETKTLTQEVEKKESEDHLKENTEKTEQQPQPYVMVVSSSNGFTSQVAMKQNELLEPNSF

CCTGGT
binding signal [1]: 1.28 fold enrichment (6-mer frequency, TF over GST control) | binding signal [2]: 1.34 fold enrichment (6-mer frequency, TF over GST control) | binding signal [3]: 1.4 fold enrichment (6-mer frequency, TF over GST control) | binding signal [4]: 1.29 fold enrichment (6-mer frequency, TF over GST control) | binding signal [5]: 1.44 fold enrichment (6-mer frequency, TF over GST control) | binding signal [6]: 1.47 fold enrichment (6-mer frequency, TF over GST control) | binding signal [7]: 1.4 fold enrichment (6-mer frequency, TF over GST control) | binding signal [8]: 1.52 fold enrichment (6-mer frequency, TF over GST control) | binding signal [9]: 1.33 fold enrichment (6-mer frequency, TF over GST control)
